BAZ2B block: BAZ2B (human) inhibition | Q9UIF8 | Potency, µM (titrated, usually from 114 µM), most hits filed as inhibitors | 4.4% of 360,000 active | AlphaScreen BAZ2B-H3K14Ac peptide displacement; further: nearly all actives have a fitted effect of over 60% in size
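In this displacement format the biotinylated H3(5-23) peptide acetylated at Lys14 serves as ligand at 50 nM, with BAZ2B at 50 nM in PBS pH 7.4 containing 0.01% Tween-20. Donor and acceptor beads are 10 ug/mL final.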
G9a block: G9a (human) methyltransferase inhibition. Potency, µM (series often up to 102 µM), actives largely listed as inhibitors. 8.8% of 350,000 active. G9a H3K9 monomethylation, AlphaScreen, 2 h. Q96KQ7; further: nearly all actives have a fitted effect of over 75% in size
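Compounds were preincubated with 20 nM G9a for 15 min, after which biotinylated H3K9 peptide (500 nM) and SAM (20 uM) started a 2 h room-temperature reaction. Monomethylated product was quantified by antibody-based AlphaScreen chemiluminescence.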
HP1b chromo inh: HP1-beta chromodomain-methylated histone interaction inhibition. AlphaScreen HP1-beta / biotin-H3K9me3 peptide binding. Potency, µM (top dose mostly 114 µM), actives largely listed as inhibitors. 0.56% of 390,000 active. AID 540317; further: nearly all actives have a fitted effect of over 70% in size
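Compound inhibition of the preformed complex between 50 nM HP1-beta and 50 nM biotinylated H3K9me3 peptide was read by AlphaScreen. Buffer was PBS pH 7.4 with 0.01% Tween-20. Incubations ran 30 min at room temperature, with 10 ug/mL donor/acceptor beads.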
Sfp PPTase inh: Sfp phosphopantetheinyl transferase inhibition. Q9F4F7. Biochemical Sfp PPTase activity, qHTS. Potency, µM, usual class: inhibitors. 3.5% of 310,000 active. AID 1490;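 further: the enzyme is Sfp with the accession as filed and its product quenches rhodamine fluorescence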
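Compounds were incubated with enzyme (final 15 nM) for 15 min at room temperature before substrate addition started the reaction. Fluorescence at 525 nm excitation, 598 nm emission was recorded immediately and after 30 minutes.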
JMJD2A Tudor: blocks the human JMJD2A Tudor domain. O75164. AlphaScreen JMJD2A-Tudor / H3K4me3 peptide binding. Potency, µM (doses to about 114 µM), most hits filed as inhibitors. 4.4% of 390,000 active; further: nearly all actives have a fitted effect of over 50% in size
Numbers stand for hits; – = inactive; ? = inconclusive; · = no result shown; ! = a repeat was not active; [ ] = remark or other dose. Rows were chosen to be rich in hits. Some 12% of all compounds tested hit in one or more screens of this group. The call rests on the fitted dose curve; in most records, active means well fitted curve in the direction sought with a large enough effect; inconclusive means small, poorly fitted or top-dose-only effect, or another doubt; inactive means no such curve, though single readings can be large; an effect the other way counts as inactive or inconclusive.

SMILES	BAZ2B block	G9a block	HP1b chromo inh	Sfp PPTase inh	JMJD2A Tudor
CCCS(=O)(=O)c1c(S(=O)(=O)CCC)c2c(C)cccn2c1C(=O)OC	–	32µM	–	79µM	?
Cn1c(/C=N/NC(=O)c2ccccc2)nc2ccccc21	–	?	–	–	89µM
CCOc1ccccc1NC(=O)COc1cccc2c(=O)n(CCOC)ccc12	–	–	–	·	–
Oc1ccc(Nc2nc(-c3cccs3)cs2)cc1	–	?	–	–	–
COc1ccc(NC(=O)CSc2cn[nH]n2)cc1OC	–	35.5µM	–	–	–
COc1cc(NC(=O)CCc2c(C)n(C)c3cc(-c4ccccc4C)nn3c2=O)cc(OC)c1OC	–	–	–	·	–
Cc1ccc(Nc2nc(Nc3ccc(Cl)cc3)nc(N3CCOCC3)n2)cc1	·	·	–	·	–
COc1ccc(S(=O)(=O)N[C@@H](CSCc2ccccc2)C(=O)O)cc1	?	50µM	–	–	–
CC(=O)Nc1cccc(S(=O)(=O)N2CCN(S(=O)(=O)c3ccc4c(c3)OCCO4)CC2)c1	·	·	·	·	–
COc1c(Cl)cc(Cl)cc1/C=C(\C#N)c1nc2ccccc2[nH]1	–	–	–	·	–
COC(=O)[C@H]1C[C@@H]1[C@H](NC(=O)[C@H]1C[C@@H]1[C@H](NC(=O)OCc1ccccc1)c1ccccc1)c1ccccc1	–	45µM	–	–	–
Cc1ccc(Cl)cc1N1CCN(CCCNC(=O)c2nnc(Cc3cccc(Cl)c3)o2)CC1	?	–	–	·	–
CCCN(CCC)C(=O)Cn1c(=O)n(-c2ccc(CC)cc2)c(=O)c2c3c(sc21)CCC3	–	–	–	·	–
O=[N+]([O-])c1nn(-c2ccc(Cl)cc2)n(O)c1=NCc1cccnc1	?	?	–	–	?
Cc1[nH]c(=O)[nH]c(=O)c1Sc1ccccc1[N+](=O)[O-]	–	56µM	–	–	–
Cc1ccc(C(=O)CC(C(=O)O)P(=O)(c2ccccc2)c2ccccc2)cc1 (centres undefined)	–	70.8µM	–	–	–
Cc1cc(C)c(C)c(OCCN2CC(C)OC(C)C2)c1 (centres undefined)	32µM	1.8µM	?	45µM	5.6µM
COc1ccc(NC(=O)c2c(NCc3cccs3)sc3c2CCCCC3)cc1	39.8µM	7.94µM	–	·	50.1µM
CSc1cccc(NC(=S)N2CCC(N(C)C3CCCCC3)CC2)c1	–	50.1µM	–	–	–
Cc1cc2nc(CO)[nH]c2cc1C	–	–	–	–	–
CCOC(=O)c1cccc(NC(=O)NCc2cccn2Cc2ccccc2)c1	–	–	–	·	–
COC(=O)c1ccc(N/C(=N/S(=O)(=O)c2ccccc2)c2ccccc2)cc1	–	–	–	–	–
COc1ccc(-c2csc(NC(=O)c3cc(C)oc3C)n2)cc1OC	35µM	50µM	–	–	?
COc1cccc(NC(=O)/C=C/c2ccc([N+](=O)[O-])cc2)c1	?	7.9µM	–	50µM	–
N#Cc1ccc(CN2CC3(CCN(C(=O)c4cc(C(F)(F)F)cc(C(F)(F)F)c4)CC3)C2)cc1	·	–[12.7 µM]	·	–	·
SMILES	BAZ2B block	G9a block	HP1b chromo inh	Sfp PPTase inh	JMJD2A Tudor
CCCOc1ccc(-c2c(=O)n(O)c3ccccc3[n+]2[O-])cc1	?	–[0.501 µM]	–	–	56µM
Cc1ccc(OCC(=O)Nc2ccc(S(=O)(=O)Nc3cc(C)on3)cc2)c(Br)c1	–	?	–	·	–
Cc1ccc(C)c(NC(=O)CCCn2nc(C)c3sc4ccccc4c3c2=O)c1	–	–	–	·	–
COCCCNC(=O)CCCCn1c(=O)c2ccccc2n(CC(=O)Nc2ccc(C)cc2C)c1=O	–	–	–	·	–
Cn1cnnc1SCC(=O)N1N=C(c2ccc(Cl)cc2)CC1c1ccco1 (centres undefined)	?	?	–	50µM	–
Cc1ccc(C)c(N2CCN(C(=O)c3cc(C)nc4c3c(C)nn4-c3cccc(F)c3)CC2)c1	–	–	–	·	–
CC1CCN(c2ccc(C(=O)O)cc2NS(=O)(=O)c2ccc(Br)cc2)CC1	–	28.2µM	–	–	–
Cc1cc(C)cc(OCC(=O)NC(Cc2c[nH]c3ccccc23)C(=O)O)c1 (centres undefined)	–	–	–	·	–
Cc1cc(=O)n(CC(=O)Nc2ccc([N+](=O)[O-])cc2)c(-n2nc(C)cc2C)n1	–	?	–	·	–
COc1ccc(C(=O)[C@]2(C)C=C(c3ccc(OC)cc3)[C@H](C)C2)cc1	·	·	·	–	·
Cc1c(F)cccc1NS(=O)(=O)c1ccc2c(c1)c(C)cc(=O)n2C	50µM	–	–	–	–
Cn1cc([C@@H]2C[C@H]3CN(Cc4cccc(Cl)c4)C(=O)[C@]34CCCN24)c2ccccc21	–	50.1µM	–	–	–
CCN(CC)c1ccc(NC(=O)COc2ccc(-n3cnnn3)cc2)cc1	·	·	?	·	50.1µM
COc1ccc(C(C(=O)NC2CCCC2)N(C(=O)c2ccco2)c2ccc(OC)c(OC)c2)cc1 (centres undefined)	–	–	–	–	–
COc1ccc(NC(=O)CCS(=O)(=O)c2cc3c4c(c2)CCN4C(=O)CC3)cc1OC	–	–	–	·	–
Cc1cc(=O)[nH]c(N/N=C/c2ccc(O)c(O)c2)n1	–	–	–	?	2.8µM
Cc1cc(NS(=O)(=O)c2ccc(OCCNS(C)(=O)=O)cc2)no1	–	–[12.7 µM]	–	–	–
O=[N+]([O-])c1cc(C=Nc2cccc3c(O)cccc23)ccc1Cl	?	?	·	–	·
CCc1cc(C(=O)OC)c(NC(=O)CCC(=O)O)s1	–	14µM	?	20µM	–
N#Cc1ccsc1NC(=O)CN(Cc1ccccc1)Cc1ccccc1	–	–	–	–	–
Cc1ccc(C(=O)Nc2ccc(C(=O)N/N=C/c3ccncc3)cc2)cc1	?	32µM	·	–	·
COc1cccc(OC)c1C(=O)NC(=S)Nc1cc(-c2nc3ccccc3[nH]2)ccc1Cl	–	?	?	–	–
Cc1c(C(=O)NC(=S)NCc2cccnc2)cccc1[N+](=O)[O-]	–	·	–	–	–
O=S(=O)(c1ccccc1)N1CCN(Cc2c(O)ccc3ccccc23)CC1	·	·	–	·	–
COc1ccc(N2C(=O)CC(N3CCN(c4ccc(S(C)(=O)=O)cc4)CC3)C2=O)cc1 (centres undefined)	–	32µM	–	–	–
CCN(CC)S(=O)(=O)c1ccc(C)c(NC(=O)CNc2cccc(S(=O)(=O)N3CCCC3)c2)c1	–	–	–	·	–
CN1CCN(C(=O)c2ccc(Cn3cc(Cl)cn3)o2)CC1	–	70.8µM	–	–	–
Cc1cc(C)c2c(c1)/C(=N/Nc1ccc(S(N)(=O)=O)cc1[N+](=O)[O-])CCC2	–	40µM	–	–	–
Cc1nc2ccc(NC(=O)C3COc4ccccc4O3)cc2s1 (centres undefined)	–	–	–	–	–

From PubChem
